# Compounds with a hit are over-represented: about 0.57% of the library has one in this group of screens.
# Mtb BioA inh: blocks M. tuberculosis BioA enzyme activity; inhibition, % at 9.99 µM; actives 0.096% (n = 360,000); purified M. tuberculosis BioA enzyme, plate reader; in the data active = inhibition above about 40%; inconclusive = no clear call, values can overlap the other calls
# PrP 5UTR inh: suppresses PrP 5' UTR mRNA reporter expression; inhibition, % (concentration not given with the values); cell-based PrP 5' UTR mRNA reporter, plate reader; actives 0.35% (n = 340,000); in the data active = inhibition above about 52%; also: 0 = median of the neutral control wells
# TcdB inh: blocks C. difficile toxin B glycohydrolase activity; P18177; TcdB glycohydrolase enzymatic assay, plate reader; inhibition, % at 9.99 µM; actives 0.24% (n = 350,000); in the data active = inhibition above about 10%
# Yp Topo-I inh: inhibitors of Yersinia pestis topoisomerase I; Y. pestis Topo-I cleavage product accumulation, plate reader; activity, % at 10 µM; actives 0.064% (n = 360,000); in the data active = activity above about 50%, passing the limit was not always enough; inconclusive = no clear call, values can overlap the other calls
# PrP 5UTR single: prion 5' UTR mRNA inhibition, cherry-pick retest; shares compounds with PrP 5UTR inh; cell-based prion protein 5' UTR reporter, plate reader; inhibition, % at 2.5 µM; actives 48% (n = 1,100); AID 504592; in the data active = inhibition above about 54%; inconclusive = no clear call, values can overlap the other calls
# An asterisk follows results filed as active; ? = inconclusive; nt = no result given.
SMILES,Mtb BioA inh,PrP 5UTR inh,TcdB inh,Yp Topo-I inh,PrP 5UTR single
C[C@@H]1CN([C@H](C)CO)C(=O)Cc2cc(NC(=O)C3CCCCC3)ccc2O[C@H]1CN(C)Cc1ccc(Oc2ccccc2)cc1,0.7,nt,-1.4,nt,nt
C[C@@H]1CN([C@@H](C)CO)C(=O)c2cccc(NC(=O)Nc3ccc(F)cc3)c2O[C@@H]1CN(C)Cc1ccc(C(=O)Nc2ccccc2N)cc1,nt,nt,-0.3,nt,nt
CCN(C[C@H]1N[C@@](Cc2ccccc2)(C(=O)OC)[C@H]2C(=O)N(Cc3ccccc3)C(=O)[C@@H]12)S(=O)(=O)c1ccc(C(F)(F)F)cc1,-0.8,85.7*,0.2,22.8,-13.1
CCOc1ccc(-c2cnc3ccccc3n2)cc1,0.0,60.1*,2.5,11.1,?
Cc1ccccc1S(=O)(=O)N1CCCc2nc(-c3ccccc3)ccc21,nt,nt,-0.3,nt,nt
Cc1ccc(-n2cccn2)c(CN2CCCC(CNC(=O)c3ccc(F)cc3)C2)c1 (stereo unspecified),-1.1,80.0*,0.7,-11.4,1.2
CSc1nc(-c2ccc(C)cc2)nc(C(Cl)Cl)n1,nt,1.2,nt,-2.7,nt
CC(C)(C)c1ccc(C(=O)O/N=C(\N)c2ccccn2)cc1,-1.0,77.2*,1.4,16.1,74.6*
Cc1ccc(CCC(=O)Nc2ncc(Cc3cccc(Cl)c3Cl)s2)o1,-0.3,53.0*,0.6,3.3,88.7*
CCOc1ccc(NC(=O)c2cc3c(C)nc4ccccc4c3o2)cc1,-2.1,61.8*,0.2,10.1,13.6
CCNC(=O)[C@@H]1[C@@H](CO)[C@@H]2Cn3c(cccc3=O)[C@H]1N2Cc1cc(F)ccc1F,nt,nt,0.7,nt,nt
CCCN(C)C[C@H]1Oc2cc(C#Cc3ccc(F)cc3)ccc2S(=O)(=O)N([C@@H](C)CO)C[C@H]1C,3.0,nt,-0.4,nt,nt
CC1=CC2OC3CC4OC(=O)C=CC=CC(=O)OCCC(C)C(O)C(=O)OCC2(CC1)C4(C)C31CO1 (stereo unspecified),nt,94.0*,2.4,6.3,93.5*
C[C@@H]1CN([C@@H](C)CO)C(=O)Cc2cc(NC(=O)Nc3cccc4ccccc34)ccc2O[C@H]1CN(C)Cc1ccc2c(c1)OCO2,-3.1,nt,0.7,nt,nt
CCOC(=O)c1cnc(Nc2nc3ccccc3o2)nc1C,-0.3,64.9*,nt,2.9,70.0*
C[C@@H]1CCCCO[C@@H](CN(C)C(=O)NC2CCCCC2)[C@H](C)CN([C@@H](C)CO)C(=O)c2cc(NS(=O)(=O)c3cn(C)cn3)ccc2O1,1.8,nt,1.2,nt,nt
CCCC1=Nc2cc(C(=O)NCCCOCC)ccc2Sc2ccccc21,0.5,57.6*,nt,31.6,84.4*
Cc1ccc(C(c2nnnn2CC2CCCO2)N2CCN(Cc3ccccc3)CC2)cc1 (stereo unspecified),nt,67.0*,0.9,29.3,2.3
Cc1ccc(Nc2n[nH]c(=S)s2)cc1,0.0,nt,2.0,-2.6,nt
Cc1cccc(NC(=S)N/N=C/C(C)c2ccccc2)c1C (stereo unspecified),nt,58.6*,0.2,-5.7,-21.7
CC1=CC2OC3CC4OC(=O)C=CC=CC(C(C)O)OCC(O)C5(C)OC5C(=O)OCC2(CC1O)C4(C)C31CO1 (stereo unspecified),nt,93.9*,2.6,-1.1,92.7*
C=Cc1cc(OC)c2c(c1)c(=O)oc1c2cc(OC)c2c(O)ccc(C3OC(C)C(O)C(C)(O)C3O)c21 (stereo unspecified),nt,68.3*,0.1,-5.9,75.5*
COc1ccc(/C=N\NC(=O)C2COc3ccccc3O2)cc1O (stereo unspecified),nt,-31.7,5.0,0.3,nt
CC(Cl)C(=O)c1c(N)n(C)c(=O)n(C)c1=O (stereo unspecified),nt,-19.3,0.4,1.9,nt
C[C@H](CO)N1C[C@H](C)[C@H](CN(C)C(=O)CCCN(C)C)OCCCC[C@H](C)Oc2ccc(NC(=O)Nc3ccccc3)cc2C1=O,0.4,nt,-0.5,nt,nt
SMILES,Mtb BioA inh,PrP 5UTR inh,TcdB inh,Yp Topo-I inh,PrP 5UTR single
Cc1ccc(C(=O)O/N=C(\N)c2ccccn2)cc1C,0.3,87.0*,-0.5,8.6,77.3*
CCOc1ccc(C(=O)C(c2ccccc2)N2CCOCC2)cc1 (stereo unspecified),-2.0,81.7*,nt,1.1,-0.9
Cc1nnc(SCC(=O)Nc2cc(-c3cc(C)c(C)cc3C)nn2-c2ccccc2)s1,nt,58.9*,1.1,37.1,-8.8
CCc1ccn2cc(-c3cc(-c4ccccc4)no3)nc2c1,-0.7,71.3*,1.9,-0.8,82.5*
CN(C)CC/C=C1\c2ccccc2Sc2ccc(Cl)cc21,2.7,9.0,2.9,2.3,nt
CCSc1n[nH]c(=S)s1,nt,76.6*,-0.1,-11.6,-3.5
CCN1C=CC(=C2C(=O)c3ccccc3C2=O)C=C1,-1.5,87.8*,nt,1.6,90.7*
COc1cc(C2C3=C(Nc4ncnn42)c2ccccc2CC3)cc(OC)c1OC (stereo unspecified),12.7,61.7*,nt,20.3,85.6*
CC1CCOC(=O)C=CC=CC(=O)OC2CC3OC4C5OC5(C)C(O)CC4(COC(=O)C1O)C2(C)C31CO1 (stereo unspecified),nt,82.2*,1.2,2.2,91.5*
Nc1ncnc2c1ncn2[C@@H]1O[C@H](CO)[C@@H](O)[C@H]1O,-3.0,-18.1,1.9,7.3,nt
CCOC(=O)c1c(C)[nH]c(/C(C)=N/O)c1C,-0.5,-5.2,3.4,-14.8,nt
C/C=C/c1ccc([C@@H]2[C@@H](CO)N3C(=O)CN(C(=O)NC4CCCC4)C[C@@H]23)cc1,nt,nt,-0.8,nt,nt
